High-throughput results as filed in PubChem BioAssay.
NRP1-CendR mod – NRP-1/CendR interaction modulation; 0.85% of 360,000 active; FAM-RPARPAR peptide binding to NRP-1, fluorescence polarization; inhibition, % at 25 µM; AID 602438;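 active = inhibition or corrected inhibition above about 18%, plus a signal ratio from 0.5 to 1.5, limit read from the data, passing the limit was not always enough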
Target sequence (O14786 whole entry, looked up): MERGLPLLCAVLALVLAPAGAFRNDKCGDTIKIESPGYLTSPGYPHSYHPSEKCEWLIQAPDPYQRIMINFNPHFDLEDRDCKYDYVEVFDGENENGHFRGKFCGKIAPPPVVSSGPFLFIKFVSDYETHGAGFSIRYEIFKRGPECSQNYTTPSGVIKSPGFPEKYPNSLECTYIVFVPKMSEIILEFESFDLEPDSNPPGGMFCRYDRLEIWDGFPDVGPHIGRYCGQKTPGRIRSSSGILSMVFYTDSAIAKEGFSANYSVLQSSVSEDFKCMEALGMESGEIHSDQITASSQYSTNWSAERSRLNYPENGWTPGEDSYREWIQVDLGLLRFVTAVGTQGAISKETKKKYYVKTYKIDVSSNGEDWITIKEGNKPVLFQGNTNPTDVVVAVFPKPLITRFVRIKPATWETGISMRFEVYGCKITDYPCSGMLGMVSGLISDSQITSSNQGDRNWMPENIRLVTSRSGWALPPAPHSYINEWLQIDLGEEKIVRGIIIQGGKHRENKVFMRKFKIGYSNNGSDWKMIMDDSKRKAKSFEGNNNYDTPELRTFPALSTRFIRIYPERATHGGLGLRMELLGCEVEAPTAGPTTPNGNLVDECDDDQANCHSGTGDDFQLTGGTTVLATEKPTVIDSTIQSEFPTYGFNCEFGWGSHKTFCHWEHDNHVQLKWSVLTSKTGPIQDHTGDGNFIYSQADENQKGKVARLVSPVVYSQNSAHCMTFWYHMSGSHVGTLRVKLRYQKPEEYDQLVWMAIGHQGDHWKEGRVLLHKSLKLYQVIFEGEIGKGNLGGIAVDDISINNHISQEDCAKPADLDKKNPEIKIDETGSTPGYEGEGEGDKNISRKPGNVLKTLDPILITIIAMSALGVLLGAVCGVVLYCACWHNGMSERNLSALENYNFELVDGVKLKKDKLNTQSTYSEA
ABCB6 inh 2 – human ABCB6 transporter inhibition. Q9NP58. fluorescence ratio to DMSO, % at 10 µM. 0.19% of 360,000 active. K562-ABCB6 porphyrin accumulation, flow cytometry, 1 h; hits give low values;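 active = fluorescence ratio to DMSO below 75%, the collection mean minus 3 SD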;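 note: signal is porphyrin accumulated inside mitochondria; 100% equals median channel fluorescence of DMSO control wells; lower ratio means ABCB6 inhibition with less porphyrin fluorescence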
ARNT TACC3 PPI – disrupts binding between human ARNT and TACC3; Q9Y6A5; AlphaScreen His-ARNT PAS-B/GST-TACC3 binding, luminescence; TACC3 fragment carries E629A point mutation; inhibition, % at 9.99 µM; 0.66% of 390,000 active; AID 623870;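 active = mean inhibition of replicates at least 50% and at least half of replicates each reaching 50%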;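 note: 0% = complete ARNT plus TACC3 wells and 100% = ARNT alone without TACC3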
hiPSC survival – enhancers of human iPSC single-cell survival | survival enhancement, % at 20 µM | 0.044% of 360,000 active | hiPSC single-cell survival, ATPlite luminescence; 100% = ROCK inhibitor wells, 0% = DMSO | AID 602274; in the data active = survival enhancement above about 18%;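 note: cells exposed to compounds for 16 hours before the ATP read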
INS-1E GSIS act – GLuc luminescence reporter in INS-1E cells, primary screen for activators of glucose-dependent secretion of insulin; INS-1E GLuc reporter insulin secretion, 2-3 h; activation, % at 16.6 µM; 0.61% of 370,000 active; AID 743287;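 active = lowest replicate activation of at least 40%, so every replicate reaches that level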;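 note: 0% = median of neutral control wells and 100% = median of IBMX positive control wells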
* marks the source's active call; other numbers are inactive results; x = no result given; + = active, no number. Rows were chosen to be rich in hits. Some 1.8% of all compounds tested hit in one or more screens of this group.

SMILES	NRP1-CendR mod	ABCB6 inh 2	ARNT TACC3 PPI	hiPSC survival	INS-1E GSIS act
Cc1cccc(S(=O)(=O)N2C[C@H]3[C@@H](c4ccccc42)[C@@H](CO)N3Cc2ccccn2)c1	x	x	11	x	-9
CCn1nc(C(=O)Nc2ccc3nc(C)sc3c2)c2ccccc2c1=O	1	98	10	4	53*
CC(=O)C1=C(S(=O)(=O)c2ccc(C)cc2)CS(=O)(=O)C1	-1	104	-9	0	124*
Cc1noc(C)c1NC(=O)Nc1ccc2c(c1)C(=O)N([C@H](C)CO)C[C@H](C)[C@H](CN(C)S(=O)(=O)c1ccc(Cl)cc1)OCCCC[C@@H](C)O2	x	x	1	x	5
CC(C)Cn1c(=O)n(C)c(=O)c2[nH]cnc21	-18	101	-3	3	73*
Cc1ccsc1/C=N/Nc1nc(=O)[nH]nc1C	-20	105	64*	-2	8
O=C(Nc1ccc(C(F)(F)F)cc1)N1C[C@@H]2N[C@H](C1)C2c1ccc(/C=C/c2ccccc2)cc1 (some centres undefined)	x	x	x	x	+
COc1ccc(C(=O)Nc2ccccc2C(=O)Nc2ccc(C(=O)O)cc2)cc1	-15	94	4	0	-4
CC(C)NC(=O)N(C)C[C@@H]1Oc2c(cccc2N(C)C)C(=O)N([C@H](C)CO)C[C@H]1C	x	x	-11	x	-8
CCN1CCN(CCCNC(=O)c2ccc3c(c2)N(Cc2ccccc2)CCS3)CC1	7	101	7	-1	43*
O=C(COc1ccccc1)Nc1ccccc1C(=O)NC1CC1	-4	93	-4	0	44*
CN1c2ccc(-c3cccc(C#N)c3)cc2[C@@H]2[C@@H](CCN2C(=O)C2CCCCC2)[C@@H]1CO	x	x	x	x	-12
CN1c2ccc(C#Cc3cccnc3)cc2[C@H]2[C@H](CCN2C(=O)C2CCCCC2)[C@H]1CO	x	x	8	x	-10
CC(=O)c1cccc(S(=O)(=O)N2CCC(C(=O)O)CC2)c1	-14	90	x	0	-6
CC(=O)C1=C(NC(=O)c2ccc(C(F)(F)F)cc2)C[C@@H]2[C@H]1C2(C)C	0	96	-2	0	-10
CO[C@H]1CN(C)C(=O)c2ccc(NS(=O)(=O)c3cn(C)cn3)cc2OC[C@H](C)N(CCC(F)(F)F)C[C@@H]1C	x	x	x	x	14
C/C=C/c1ccc([C@@H]2[C@H](CO)N(C(=O)CC)C23CN(S(=O)(=O)CC)C3)cc1	x	x	x	x	-2
O=[N+]([O-])c1cccc(-c2nc3ccccc3s/c2=N/O)c1	1	82	13	2	82*
COc1ccc2c3c(n(C)c2c1)[C@H](CO)N(C(=O)c1ccc(F)cc1)CC31CCN(CC2CC2)CC1	x	x	x	x	1
C[C@@H]1CN([C@@H](C)CO)C(=O)c2cc(NS(C)(=O)=O)ccc2O[C@H]1CN(C)S(=O)(=O)c1ccc(Cl)cc1	x	x	x	x	23
COC(=O)c1ccc(CSc2ccc3nnc(-c4ccccn4)n3n2)o1	7	94	58*	2	1
Cc1noc(C)c1C(=O)N1CCC1(C)C(=O)NS(=O)(=O)c1ccc(Cl)cc1 (centres undefined)	10	96	x	1	x
COc1ccc(-n2nnnc2SC(C)C(=O)NC2CCCC2)cc1 (centres undefined)	20*	107	-1	0	-11
CCSC1=N/C(=C\c2ccc3c(c2)OCO3)C(=O)S1	-57	80	35	4	-9
Cc1cccn2c(=O)c(C(=O)NC3CCCCC3C)c(O)nc12 (centres undefined)	44*	100	-3	0	0
SMILES	NRP1-CendR mod	ABCB6 inh 2	ARNT TACC3 PPI	hiPSC survival	INS-1E GSIS act
COc1ccc2c3c(n(C)c2c1)[C@H](CO)N(Cc1ccccc1OC)CC31CN(CC2CCOCC2)C1	x	x	x	x	-20
COc1ccc(C(=O)Nc2n[nH]c(-c3ccncc3)n2)cc1	26*	92	-1	-2	-1
COc1ccc(NC(=S)NC2CC3CCC(C2)N3Cc2ccco2)cc1 (centres undefined)	21*	95	7	0	-3
COc1ccc(CNC(=O)[C@@H]2CC=C[C@@H]3CCN(Cc4ccc(Cl)c(Cl)c4)C(=O)[C@@H]32)cc1	30*	85	2	-2	-29
C[C@@H]1CN([C@H](C)CO)C(=O)c2ccccc2-c2ccccc2CO[C@@H]1CN(C)C(=O)[C@H](C)c1ccccc1	x	x	x	x	1
CC(C)Cc1nc2n[nH]c(N)c2c2c1CCCC2	-2	122	22	-5	x
Cc1ccc(S(=O)(=O)N(CC(O)CN2CCCCC2)c2ccccc2)cc1 (centres undefined)	-2	99	-2	1	x
